# Reference: PubChem BioAssay AID1458 (National Center for Advancing Translational Sciences (NCATS), 2008)
# About 5,900 (2.8%) of roughly 210,000 compounds were called active. About 5% were inconclusive and are not listed. Calls follow the shape of the dose curve; as a rule, active = well fitted activation curve with a large enough effect; inconclusive = small, poorly fitted or top-dose-only effect; inactive = no such curve, though single readings can be large or run the other way. The list comes from a sample in which actives are over-represented; it also holds similar structures and randomly drawn compounds. A call without a number means that no potency is given here.
# Experiment: qHTS Assay for Enhancers of SMN2 Splice Variant Expression; also: nearly all actives have a fitted effect of over 55% in size
# Conditions: HEK293 SMN2-luciferase splicing reporter, luminescence, 30-36 h; series mostly up to 46.1 µM
# In short: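 qHTS luciferase splicing reporter: luminescence rises when SMN2 exon 7 is included in transfected HEK293 cells. Compound exposure lasted 30-36 h at 37C, with 4.5 mM final sodium butyrate as control, followed by a ONE-Glo read.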
# Potency is read from the fitted curve at half-maximal effect.
row,Structure (SMILES),Potency
1,Cc1ccc(C(=O)OCc2nc(N)nc(Nc3ccccc3C)n2)cc1,inactive
2,CCOCCCNC(=O)c1c(NC(=O)Cc2coc3ccc(C)cc23)sc2c1CCC2,inactive
3,CSCCC(NS(=O)(=O)c1ccc2c(c1)oc(=O)n2C)C(=O)NCc1ccccc1 (stereo not drawn),inactive
4,CCOC(=O)c1c(NC(=O)Cc2coc3ccc(CC)cc23)sc2c1CCC2,inactive
5,COc1cc2ccccc2cc1C(=O)Nc1cccc(-c2nc3ccccc3o2)c1,inactive
6,COc1ccc(CCNC(=O)CCCn2c(=O)c3ccccc3n(Cc3ccc(C)cc3)c2=O)cc1OC,inactive
7,O=C1CC(c2ccc(F)cc2F)c2cc3c(cc2N1)OCO3 (stereo not drawn),inactive
8,COc1cccc(Cn2c(SCc3ccc(C(=O)N4CCC(C)CC4)cc3)nc3ccncc32)c1,inactive
9,Cc1nc(NC(=O)C2CCCCC2)sc1C,20 µM (active)
10,Cc1ccc(NC(=O)CN2c3ccccc3S(=O)(=O)c3ccccc32)cc1F,inactive
11,O=C(Nc1cccc2cccnc12)c1cccc2c(Br)cccc12,inactive
12,COc1ccccc1Nc1cc(C(=O)NCCCN(C)C2CCCCC2)c2ccccc2n1,inactive
13,COc1cccc(OCCOc2cccc(/C=N/n3cnnc3)c2)c1,8.91 µM (active)
14,COC(=O)c1cc(NC(=O)CC2C(=O)NCCN2C(=O)c2ccc(F)cc2)cc(C(=O)OC)c1 (stereo not drawn),10 µM (active)
15,COc1ccc(OC)c(NC(=O)C2CCN(S(=O)(=O)c3ccc(C)cc3)CC2)c1,inactive
16,CC(C)[C@@H]1NC(=O)[C@H](Cc2ccccc2)NC(=O)[C@@H](CC(=O)O)NC(=O)CNC(=O)[C@H](CCCNC(=N)N)NC1=O,inactive
17,O=C(CNC(=O)C(c1ccccc1)c1ccccc1)N/N=C\c1ccc2c(c1)OCO2,inactive
18,COc1ccc2c(c1OC)C(=O)OC2Nc1nc(-c2ccccc2)cs1 (stereo not drawn),inactive
19,Brc1ccc(-c2noc(-c3ccccc3)n2)o1,11.2 µM (active)
20,CCCCCc1ccc(-c2ccc(C(=O)O)cc2)nc1,3.98 µM (active)
21,CCOc1cc(C2c3c(-c4ccc(Br)cc4)n[nH]c3C(=O)N2c2ccc(Cl)cc2)ccc1O (stereo not drawn),inactive
22,Nc1ccccc1N,11.2 µM (active)

row,Structure (SMILES),Potency
1,COc1ccc(C(=O)NCc2cn3ccccc3n2)cc1,inactive
2,CC(c1ccco1)N(C(=O)Nc1ccccc1)C1CCCCC1 (stereo not drawn),inactive
3,Cc1nc2ccc(S(=O)(=O)NC(C(=O)NCc3ccccc3Cl)C(C)C)cc2s1 (stereo not drawn),inactive
4,Cc1ccc(NC(=O)NC(=O)CSc2nnc(-c3ccc(OC(F)F)cc3)n2N)c(C)c1,inactive
5,Clc1ccc(Nc2nc(-c3cccs3)cs2)nc1,14.1 µM (active)
6,O=C(NNC(=O)c1ccc(Cl)cc1Cl)c1cccs1,12.6 µM (active)
7,COc1ccc(CNc2nc(-c3ccc(Cl)cc3)cc(C(F)(F)F)n2)cc1,inactive
8,Cc1ccc(Cc2nc(-c3cccc(C)c3)no2)cc1,11.2 µM (active)
9,COc1ccc(-n2c(=O)c3sc4ccccc4c3n(CC(=O)Nc3cccc(C)c3)c2=O)cc1,inactive
10,CCOc1cccc(C(=O)Nc2cccnc2)c1,inactive
11,Cc1ccc2oc(=O)c3cnn(CC(=O)NCc4ccccc4Cl)c3c2c1,inactive
12,Cc1ccc(-c2nn(CCC(=O)Nc3ccc(OC(F)(F)F)cc3)c(=O)c3ccccc23)cc1,inactive
13,COc1ccc(N/N=C2/CCCCC2=O)cc1,inactive
14,Cc1ccc(S(=O)(=O)Nc2ccccc2CNc2c(C)n(C)n(-c3ccccc3)c2=O)cc1,inactive
15,COC(=O)c1sccc1NC(=O)c1csc2c1CCCC2,inactive
16,Cc1ccc2oc(C(=O)Nc3ccc(S(=O)(=O)N4CCCCCC4)cc3)cc(=O)c2c1,inactive
17,CSc1ccc(/C=N\NC(=O)COc2ccc(Cl)cc2Br)cc1,inactive
18,O=C(CCS(=O)(=O)c1ccccc1)Nc1nc2c(s1)CCCC2,inactive
19,O=C(COc1ccc2oc3c(c2c1)CCCC3)Nc1ccccn1,20 µM (active)
20,CCc1ccccc1NC(=O)N1CCC2(CC1)Oc1ccccc1C(=O)N2Cc1ccccc1F,inactive
21,Cc1ccc(C)c(Cn2c(CCCNC(=O)C3CCCCC3)nc3ccccc32)c1,inactive
22,Cc1csc(-c2coc3cc(O[C@@H]4O[C@H](CO)[C@@H](O)[C@@H](O)[C@H]4O)ccc3c2=O)n1,20 µM (active)

row,Structure (SMILES),Potency
1,NCCC(=O)c1ccccc1N,inactive
2,CCc1nonc1NC(=O)c1oc2ccc(Cl)cc2c1C,inactive
3,O=C(NCc1ccccc1Cl)c1csc2c1CCCCC2,inactive
4,O=C(Nc1ccc2c(c1)OCCO2)C(c1ccc(F)cc1)N1CCCCC1 (stereo not drawn),inactive
5,CCOC(=O)c1c(NC(=O)CSc2cn(CCNC(=O)c3cccc(C(F)(F)F)c3)c3ccccc23)sc2c1CCC2,inactive
6,Cc1cc(C)c(C#N)c(SCC(=O)Nc2ccccc2)n1,12.6 µM (active)
7,CCCCC12CN3CC(C)(CN(C1)C3c1ccc(O)c(OC)c1)C2=O (stereo not drawn),inactive
8,COC(=O)c1cn(CC(=O)NCc2cccs2)c2ccccc12,22.4 µM (active)
9,COc1ccc(-c2noc(CCC(=O)N(C)c3ccccc3C)n2)cc1,inactive
10,CCN(CC)S(=O)(=O)c1ccc2c(c1)c(=O)c(C(=O)N1CCN(c3cccc(Cl)c3)CC1)cn2C,inactive
11,Cc1ccc(-c2cn3cc(C)ccc3n2)cc1,inactive
12,Cc1ccn(-c2cccc(-n3ccc(C)n3)n2)n1,7.94 µM (active)
13,COc1ccc(-n2ncc3c(N4CCc5ccccc54)ncnc32)cc1,5.62 µM (active)
14,O=C(Nc1ccn(Cc2ccc(F)cc2)n1)c1ccncc1,inactive
15,Cc1ccc(N/N=C2\COC(C)(C)CC2=O)cc1,11.2 µM (active)
16,COc1cc(/C=C/CO)cc(OC)c1O[C@@H]1O[C@H](CO)[C@@H](O)[C@H](O)[C@H]1O,inactive
17,CCc1ccc(S(=O)(=O)Nc2cc3c(C(=O)OCc4ccccc4)c(C)oc3c3ccccc23)cc1,inactive
18,COc1cccc(C(=O)Nc2ccc3oc(-c4ccc5ccccc5c4)nc3c2)c1,inactive
19,O=C(C1CCCN(S(=O)(=O)c2cccc3nonc23)C1)N1CCN(c2ccccc2F)CC1 (stereo not drawn),inactive
20,CCOC(=O)c1ccccc1NC(=O)CCc1c(C)nc2c(c1C)c(=O)n(C)c(=O)n2C,inactive
21,c1ccc(Nc2nc(-c3ccncc3)cs2)nc1,12.6 µM (active)
22,O=C(Nc1ccc(S(=O)(=O)N2CCCCC2)cc1)c1cnccn1,inactive

row,Structure (SMILES),Potency
1,Cc1c(-c2ccccc2)n[nH]c1C(=O)N=Nc1c(O)[nH]c2ccccc12,20 µM (active)
2,O=C(CSc1ccsc1[N+](=O)[O-])N1CCCCC1,inactive
3,COc1ccc(/C=C/c2nc(C#N)c(NCc3ccc(F)cc3)o2)cc1OC,inactive
4,CCOc1ccc(Nc2oc(/C=C/c3ccc(F)cc3)nc2C#N)cc1,inactive
5,O=C(Cn1c(=O)n(-c2ccc(F)cc2)c(=O)c2sccc21)Nc1cccc(C(F)(F)F)c1,inactive
6,Cc1cc(C)nc(N/N=C/c2c(C)oc3ccccc23)n1,inactive
7,CCOc1ccccc1N(C)C(=O)c1cc2c(s1)-c1ccccc1OC2,inactive
8,COC(=O)c1sc(NC(=O)c2csc3c2CCCC3)nc1C,2.51 µM (active)
9,Cc1cc(C)cc(OCC(=O)Nc2ccc(S(=O)(=O)Nc3ccccn3)cc2)c1,inactive
10,CCCCn1cc(S(=O)(=O)c2ccc(OCC)cc2)c(=O)c2cc(OC)c(OC)cc21,inactive
11,NS(=O)(=O)c1ccc(NC(=O)C(=O)Nc2ccc3nc4n(c(=O)c3c2)CCCCC4)cc1,inactive
12,COc1ccc(OCC(=O)Nc2nnc(-c3ccco3)s2)cc1,inactive
13,Cc1c(C=O)n(C)n(-c2ccccc2)c1=O,inactive
14,CN(c1ccc(C(=O)NCCC2=CCCCC2)cc1)S(C)(=O)=O,11.2 µM (active)
15,Cc1ccc(Nc2nnc(SCC(=O)c3cc4ccccc4o3)s2)cc1C,12.6 µM (active)
16,O=C(c1cccc(C(=O)N2CCc3ccccc32)n1)N1CCc2ccccc21,inactive
17,CCN(CCCNC(=O)c1cc(Nc2ccc(OC)cc2)nc2ccccc12)c1cccc(C)c1,inactive
18,FC(F)Oc1ccc(NC(=S)NCc2ccco2)cc1Cl,inactive
19,CCN1CCN(c2cc(C)c3cc(NC(=O)c4cc(Cl)ccc4OC)ccc3n2)CC1,inactive
20,Cc1cc(C)nc(Nc2cc([N+](=O)[O-])ccc2C)n1,inactive
21,O=C(/C=C/c1ccc2c(c1)OCO2)NCc1ccc(F)cc1,inactive
22,COc1ccccc1C(=O)Nc1c(C(=O)N(C)Cc2ccccc2)sc2nc(C)c(Cl)c(C)c12,inactive

row,Structure (SMILES),Potency
1,Cc1csc2nc(COc3ccc(NC(=O)COc4ccccc4)cc3)cc(=O)n12,inactive
2,Clc1ccc2nc(CSc3ccccc3)cn2c1,3.16 µM (active)
3,COc1ccc(-c2csc(Cc3nc(O)cs3)n2)cc1,11.2 µM (active)
4,Cc1ccc2nc3c(cc(C(=O)NC4CCCCC4)c(=N)n3C(C)C)c(=O)n2c1,inactive
5,COC(=O)c1ccc(NC(=O)c2cccc3c2C(=O)N(C2CCCCC2)C3)cc1,inactive
6,CCOc1ccc(S(=O)(=O)c2cn(Cc3ccc(OC)cc3)c3ccc(F)cc3c2=O)cc1,inactive
7,COc1ccc(OCC(=O)NNC(=O)c2cccc(C)c2)cc1,inactive
8,COc1ccc(-c2cc(NCc3ccc(F)cc3)n3cnnc3n2)cc1,inactive
9,CCCN1CCN(CCCNC(=O)Cn2nc(CC)n3c(cc4occc43)c2=O)CC1,inactive
10,O=C(Nc1ccc(Cl)cn1)c1cnn2cccnc12,11.2 µM (active)
11,Cc1cccc(NC(=O)CSc2nnc(-c3ccco3)o2)c1,inactive
12,COc1ccc(-c2nnco2)cc1OC,inactive
13,CCOC(=O)CSc1nnc(-c2cccc(Br)c2)o1,inactive
14,Cc1ccc(Cn2ccc(NC(=O)c3cc(C(C)C)on3)n2)cc1,inactive
15,Cc1cccc(NC(=O)c2ccccc2NC(=O)C(C)(C)C)n1,inactive
16,Cc1nc(NC(=O)C23CCC(C)(C(=O)O2)C3(C)C)sc1C (stereo not drawn),inactive
17,O=C(NNC(=S)Nc1ccc(Br)cc1Cl)c1ccco1,12.6 µM (active)
18,O=C(CCn1c(SCC(=O)c2ccccc2)nc2ccccc2c1=O)NCc1ccc(F)cc1,inactive
19,CCOc1ccc(C2C(C(=O)Nc3ccc(Cl)cc3)=C(C)Nc3nc(C(F)(F)F)nn32)cc1 (stereo not drawn),inactive
20,O=C(Cc1ccccc1)NC(=S)Nc1ccc(N2CCCCC2)cc1,inactive
